Test results from PubChem BioAssay (NCI).
This is part of a sample that, as a whole, favours compounds with a hit. Of some 83,000 tested, about 20% had one in any assay.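 Negative percent growth values reflect cell death: -40 means 40% of the cells present at the start died, and -100 means all died.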 Unmarked numbers belong to inactive results. Activity calls are given as the source filed them. How the source made its calls: active means growth percent below 10; inactive means the rest.

How the values were obtained:
Test in all cases: NCI-60 one-dose screen, 48 h (100 = growth as untreated, 0 = no growth, -100 = all killed)
Details in all cases: 10 µM unless noted
HCT-15 colon = system: HCT-15 colon
HT29 colon = system: HT29 colon
SNB-75 CNS = system: SNB-75 CNS
SNB-19 CNS = system: SNB-19 CNS
U251 CNS = system: U251 CNS
PC-3 prostate = system: PC-3 prostate
SK-MEL-5 melanoma = system: SK-MEL-5 melanoma
LOX IMVI melanoma = system: LOX IMVI melanoma
SK-MEL-28 melanoma = system: SK-MEL-28 melanoma
UACC-62 melanoma = system: UACC-62 melanoma

Structure (SMILES)	growth (HCT-15 colon)	growth (HT29 colon)	growth (SNB-75 CNS)	growth (SNB-19 CNS)	growth (U251 CNS)	growth (PC-3 prostate)	growth (SK-MEL-5 melanoma)	growth (LOX IMVI melanoma)	growth (SK-MEL-28 melanoma)	growth (UACC-62 melanoma)
NC(=S)N/N=C(\c1ccc(Cl)cc1)C1CC1	84.3%	50.6%	83.7%	104%	92.1%	77.9%	89.1%	94.2%	98.7%	
CCOC(=O)C1=C(C)NC(C)=C(C(=O)OCC)C1c1cc(Br)c(O)c(OC)c1	30.9%	71.4%	8.16% (active)	45.2%		32.6%	19.5%	36.7%		48.8%
CCOC(=O)Oc1c(OC)cc(C(=O)O[C@@H]2C[C@@H]3CN4CCc5c([nH]c6cc(OC)ccc56)[C@H]4C[C@@H]3[C@H](C(=O)OC)[C@H]2OC)cc1OC	44.1%	36.7%	91.1%	75.5%	49.4%		86.1%	14.4%		87.8%
Cc1cc(C)n(Nc2nc3ccccc3[nH]c2=O)c(=O)c1C#N	102%	110%	79.5%	93.1%	95.4%	94.8%		91.5%	104%	94.8%
O=C(O)/C=C\C(=O)N1C/C(=C\c2ccccc2Cl)C(=O)/C(=C/c2ccccc2Cl)C1	-48.8% (active)	-78.1% (active)	-10.3% (active)	-52.7% (active)	-75.2% (active)		-54.1% (active)	-69.3% (active)	-39.6% (active)	
C=CCn1c(SCC(=O)Nc2ccc(C(=O)/C=C/c3cc(OC)c(OC)c(OC)c3)cc2)nnc1-c1cc(OC)c(OC)c(OC)c1	0.237% (active)	-34.8% (active)	37.2%	40.6%	2.63% (active)		31.7%	5.43% (active)	66.9%	33.7%
CSc1nc(O)c(-c2ccccc2)c(=O)[nH]1	102%	99.9%	97.1%	100%	101%		101%	101%	101%	93.1%
COc1cccc(C(Cc2ccccc2)Nc2ccccc2)c1OC (stereo not drawn)	91.3%	73%	90.1%	104%	89.8%		97.1%	98.1%	107%	88.7%
COc1ccccc1Nc1cc(O)c2c(=O)cc(-c3ccccc3)oc2c1	29.3%	17%	-4.79% (active)	43.9%	22.1%		24.6%	39.9%	56.5%	35.8%
ClCC1(Cn2cnc3c(Cl)nc(Cl)nc32)COC1	45.9%	76.8%	85.4%	88.8%	89.2%		98.4%	45.2%	89.9%	91.6%
CN1CCN(CCCOc2ccc3ncnc(Nc4ccc(Oc5cccc(C(F)(F)F)c5)c(Cl)c4)c3c2)CC1	-55.7% (active)	-26.9% (active)	-21.1% (active)	41.7%	-11% (active)		-96.8% (active)	-87.7% (active)	-93.2% (active)	-75.7% (active)
COc1cc(/C=N/NC(=O)c2ccccc2Nc2cccc(C(F)(F)F)c2)ccc1O	86.1%	113%	107%	84.2%	87.8%		58.8%	76.3%	104%	78.7%
COc1ccc(C(O)c2cc3c(N)c(C(=O)Nc4cccc(Br)c4C)sc3nc2C)cc1 (stereo not drawn)	18.6%	-16% (active)	-1.38% (active)	44%	20.9%		-7.36% (active)	32.7%	64.7%	27.2%
Fc1ccc(-n2cc(COc3ncnc4sc5c(c34)CCCC5)nn2)cc1Cl	100%	97.3%	90.5%	94.7%	99.7%		103%	93.7%	110%	92.2%
CS(=O)(=O)c1ccc(-c2cc(-c3nnc(SCC(=O)Nc4ccc(C(=O)/C=C/c5ccc(Cl)cc5)cc4)n3-c3ccccc3)c3ccccc3n2)cc1	96.4%	106%	72.3%	85.2%	90.9%		95.7%	92.2%	103%	80.2%
Cc1[nH]n(-c2cccc(Cl)c2)c(=O)c1/C=C1\C=Nc2ccc(Br)cc21	59.2%	11.1%	-13.5% (active)	78.1%	7.54% (active)		60.4%	4.2% (active)	71.2%	37.4%
C=C(C)[C@@H]1CC[C@]2(C(=O)NCC(=O)OC)CC[C@]3(C)[C@H](CC[C@@H]4[C@@]5(C)Cc6c([nH]c7ccccc67)C(C)(C)[C@@H]5CC[C@]43C)[C@@H]12	81.9%	60.8%	114%	82.5%		49.1%	81.7%	70.7%		76.6%
CN1CCN(c2ccc(NC3=C(Cl)C(=O)c4ncccc4C3=O)cc2C#N)CC1	48.2%	103%	81.1%	96.8%	56.1%		97.5%	-61.6% (active)	-50.9% (active)	83.4%
Nc1ncc(C#Cc2cncc(NC(=O)c3cccc(C(F)(F)F)c3)c2)c2cccnc12	56.6%	27.4%	60.7%	94.9%	53.5%		34%	5.77% (active)	33.6%	55.7%
C[C@]12C[C@H]1CC[C@]1(C)[C@@H]2CC[C@@]23C[C@H](CC[C@H]21)[C@@](O)(CO)C3	88.6%	100%	105%	95.4%	103%		97.7%	93.6%	105%	76.2%
[2H]C1([2H])NC([2H])([2H])C([2H])([2H])N(c2ccc(Nc3ncc4cc(C(=O)N(C)C)n(C5CCCC5)c4n3)nc2)C1([2H])[2H]	85%	34%	65.5%	64.3%	61.4%		78.3%	49.2%	88.6%	78.7%
CC(C)(C#N)N1CCN(c2ccccc2Cl)CC1	103%	96.4%	102%	118%		102%	114%	87.3%		112%
OC(c1ccccc1)c1ccccn1 (stereo not drawn)	105%	89.3%	86.5%	100%	96.1%			103%	107%	103%
COc1cc2nc(-c3ccc(C(F)(F)F)cc3)cc(OCCN3CCC(O)CC3)c2cc1OC	53.8%	47%	58.1%	89%	69.2%		68%	-20.6% (active)	80.7%	84.5%
COc1ccc(OC)c(/C=C/[C@H]2O[C@@H](C)[C@H](O)[C@@H]2O)c1	103%	104%	90.2%	99.4%	94%		103%	99.8%	102%	
Cc1[nH]c(C(=O)Nc2ccccc2OCc2cccc(C(=O)NCCN)c2)c(Cl)c1Cl	86.3%	38.2%	86.2%	58.3%	4.71% (active)		95.3%	-48.1% (active)	84.3%	
COc1ccc(-c2nc(SC)nc(N3CCOCC3)c2C#N)cc1	93.9%	92.3%	60.5%	96.7%	91.1%		98.4%	96.1%	106%	83.5%
CC(=O)c1c[nH]c2ccc(-c3ccnc(Nc4ccc(NC(=O)C5CCCC5)c(CN5CCOCC5)c4)n3)cc12	-21.9% (active)	6.97% (active)	-81.4% (active)	-6.49% (active)	10.7%		-74.6% (active)	-54.2% (active)	-62.4% (active)	-90.1% (active)
C(=C\c1n(Cc2ccc3ccccc3c2)c(-c2ccccc2)c(-c2ccccc2)[n+]1Cc1ccc2ccccc2c1)/c1ccccc1	-81.2% (active)	-63.5% (active)	-99.9% (active)	-93.7% (active)	-80.6% (active)		-99.1% (active)	-96% (active)	-80.8% (active)	-89.9% (active)
